# Compounds with a hit are over-represented: about 9.2% of the library has one in this group of screens.
# SMN2 splice enh = qHTS Assay for Enhancers of SMN2 Splice Variant Expression | HEK293 SMN2-luciferase splicing reporter, luminescence, 30-36 h | Potency, µM (top dose mostly 46.1 µM), inactives show top-dose activity change, positive = activation, usual class: activators | 210,000 tested, 2.8% active | AID 1458, 2008; also: % of control where 0% means no effect; nearly all actives have a fitted effect of over 55% in size
#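 HEK293 cells carry an SMN2 minigene-luciferase reporter in which exon 7 inclusion puts luciferase in frame. Cells were seeded at 2000 cells/well, attached for 10-12 hours, then exposed to compounds for 30-36 hours at 37C before ONE-Glo luminescence.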
# Rab9 prom act = qHTS Assay for Rab9 Promoter Activators; 320,000 tested, 2.8% active; Huh7 Rab9 promoter-luciferase reporter, luminescence, 24 h; Potency, µM (top dose mostly 9.22 µM), without a hit: at the top dose activation, negative = inhibition, usual class: activators; also: % of control where 0% means no effect; nearly all actives have a fitted effect of over 60% in size
#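 Luminescence read-out: Huh7 cells stably expressing Rab9-luciferase, treated 24 h with compound at 37 °C, then lysed with luciferase reagent for 10 min at ambient before reading.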
# ELG1 genotox = qHTS screen for small molecules that induce genotoxicity in human embryonic kidney (HEK293T) cells expressing luciferase-tagged ELG1; HEK293T ELG1-luciferase reporter, luminescence, 16 h; Potency, µM (titrated, usually from 46 µM), without a hit: at the top dose activity change, positive = activation, hits mostly activators; 330,000 tested, 1.3% active; also: % of control where 0% means no effect; nearly all actives have a fitted effect of over 60% in size
#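 Quantitative HTS format in 1536-well plates. HEK293T ELG1-luciferase reporter cells receive test compound and are incubated 16 hr at 37 °C, 5% CO2; ONE-Glo added, 30 min room temperature, then luminescence read.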
# NPC1 promoter act = qHTS Assay for NPC1 Promoter Activators; Huh7 NPC1 promoter luciferase reporter, 24 h; Potency, µM (titrated, usually from 9.22 µM), for inactives: at the top dose activation, hits mostly activators; 320,000 tested, 2.4% active; also: % of control where 0% means no effect; nearly all actives have a fitted effect of over 60% in size
#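 NPC1 promoter–luciferase Huh7 cells; 24 h compound; luminescence.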
# ELG1 DNA repair = qHTS screen for small molecules that inhibit ELG1-dependent DNA repair in human embryonic kidney (HEK293T) cells expressing luciferase-tagged ELG1. AID 504467, 2011. HEK293T ELG1-luciferase reporter, luminescence, 16 h; DNA damage induced by 5-fluorouridine. 330,000 tested, 2.3% active. Potency, µM (series often up to 46.1 µM), for the others: at the highest dose activity change, negative = inhibition, hits mostly inhibitors; also: % is scaled to controls: 0 for no effect and ±100 for the full control effect; nearly all actives have a fitted effect of over 55% in size
#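 Reporter activity after DNA damage by 5-fluorouridine is monitored. Compound-treated cells incubate 16 hr at 37 °C, then ONE-Glo is added for 30 min before luminescence reading.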
# FLuc modulator = qHTS profiling assay for firefly luciferase inhibitor/activator using purifed enzyme and Km concentrations of substrates (counterscreen for miR-21 project); Luciferin 4-monooxygenase (Photinus pyralis), P08659; purified FLuc, Km substrates, luminescence inhibition; Potency, µM (series often up to 57.5 µM), without a hit: top-dose activity change, negative = inhibition, hits mostly inhibitors; 360,000 tested, 6.9% active;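 also: plate controls were vehicle for no effect and reference inhibitor for full effect; nearly all actives have a fitted effect of over 55% in size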
# Target sequence (P08659 whole entry, looked up): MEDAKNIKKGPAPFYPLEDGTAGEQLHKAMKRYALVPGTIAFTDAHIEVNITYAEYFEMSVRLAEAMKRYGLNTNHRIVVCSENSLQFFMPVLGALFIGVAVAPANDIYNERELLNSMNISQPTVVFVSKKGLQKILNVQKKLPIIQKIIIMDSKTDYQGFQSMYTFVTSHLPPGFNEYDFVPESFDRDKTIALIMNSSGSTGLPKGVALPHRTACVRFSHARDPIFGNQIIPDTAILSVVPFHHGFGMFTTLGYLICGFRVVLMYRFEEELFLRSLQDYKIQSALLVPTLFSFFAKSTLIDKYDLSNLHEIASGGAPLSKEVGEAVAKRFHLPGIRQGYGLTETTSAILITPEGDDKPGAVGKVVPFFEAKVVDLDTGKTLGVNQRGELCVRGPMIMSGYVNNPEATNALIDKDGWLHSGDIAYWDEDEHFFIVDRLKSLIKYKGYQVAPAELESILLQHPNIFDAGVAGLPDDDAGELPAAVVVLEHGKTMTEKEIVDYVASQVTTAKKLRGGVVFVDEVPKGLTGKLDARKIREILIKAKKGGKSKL
#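 Purified P. pyralis luciferase, 10 nM final, with Km-level 10 uM D-luciferin and 10 uM ATP in 50 mM Tris acetate pH 7.5, 10 mM Mg acetate, 0.01% Tween-20, 0.05% BSA; 6-point qHTS titration about 60 µM downward; luminescence read.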
# Starred values were filed as active, the others as inactive; ? = inconclusive; / = no result shown; [ ] = dose if it differs, or a comment. Calls follow the shape of the dose curve; as a rule, active = well fitted curve in the direction sought with a large enough effect; inconclusive = small, poorly fitted or top-dose-only effect, or another doubt; inactive = no such curve, though single readings can be large; an effect the other way counts as inactive or inconclusive. Potency is read from the fitted curve at half-maximal effect.
SMILES,SMN2 splice enh,Rab9 prom act,ELG1 genotox,NPC1 promoter act,ELG1 DNA repair,FLuc modulator
O=C(NCCC1=CCCCC1)c1ccc2c(=O)n3c(nc2c1)CCCCC3,-16%,4%,0%,13%,-8%,-18%
CC1Cc2cc(/C=C3/SC(=S)NC3=O)ccc2O1 (stereo not given),/,4µM*,11%,?,?,2.7µM*
CC(C)(C)c1ccc(-c2noc(-c3ccno3)n2)cc1,/,1.4µM*,?,1.3µM*,?,1.9µM*
CNS(=O)(=O)c1cccc(C(=O)OCC(=O)/C=C2/N(C)c3ccccc3C2(C)C)c1,-19%,-2%,-2%,-1%,?,8%
Cc1oc2ccc(O)cc2c1C(=O)OC(C)C,-12%,1%,15%,-2%,?,15µM*
COc1ccc(N(CC(=O)Nc2cccc(N(C)S(C)(=O)=O)c2)S(=O)(=O)c2ccc(C)cc2)cc1,/,-3%,-5%,-1%,?,0%
O=C(Cn1cccc1C(=O)c1ccccc1)NCCC1=CCCCC1,-21%,-5%,2%,-1%,16%,-9%
CC1CCN(C(=O)c2ccc(-c3ccccc3Cl)o2)CC1,/,0.32µM*,?,0.89µM*,?,2.1µM*
CC(C)COc1ccc(CSCCNC(=S)Nc2ccccc2)cc1,-37%,-10%,3%,-13%,1%,-12%
Cc1c(NC(=O)/C(C#N)=C/c2ccc(-c3cc(Cl)ccc3Cl)o2)c(=O)n(-c2ccccc2)n1C,-40%,-12%,-12%,-2%,18µM*,2%
O=C(Nc1nc2ccccc2[nH]1)NC1CCCCC1,/,0.4µM*,2.6µM*,0.45µM*,?,1.5µM*
Cc1ccc(NC2=C([N+](=O)[O-])CS(=O)(=O)C2)cc1,18%,13%,26%,8%,?,13µM*
CCCc1nc2ccc(NC(=O)c3ccco3)cc2c(=O)n1Cc1ccccc1Cl,-9%,3%,0%,-2%,18µM*,8%
COC(=O)c1sc2ccccc2c1-n1cccc1C(=O)C(=O)Nc1ccc(F)cc1,-24%,-4%,-1%,-8%,15µM*,-3%
O=C(COC(=O)c1cc([N+](=O)[O-])ccc1N1CCOCC1)Nc1cc(F)ccc1F,/,1%,2%,-10%,23µM*,1%
CCOC(=O)C1(Cc2cccc(OC)c2)CCCN(C(=O)c2cc(C)on2)C1 (stereo not given),/,3.2µM*,?,?,?,12µM*
CCCCOC(=O)c1ccc(NC(=O)CSc2nnnn2C)cc1,/,16%,7%,-1%,16%,0%
CC(C)N1CC(C(=O)Nc2ccc(F)c(Cl)c2)CC1=O (stereo not given),/,3%,0%,2%,-5%,2%
COC(=O)c1c(C)[nH]c(C=Nc2ccc(OC)cc2)c1C,/,-2%,5%,3%,12%,7.6µM*
O=C(CCl)N(c1ccccc1)C1CCCCC1,-108%,-48%,-20%,-37%,16µM*,-3%
C/C(=N/N=C/c1ccc(N(C)C)cc1)c1ccccc1,0.5µM*,0.11µM*,0.37µM*,0.28µM*,?,0.17µM*
COc1cccc(Nc2nc(C)nc3c2oc2ccccc23)c1,/,-2%,-10%,-7%,-7%,?
Cc1cccc(C)c1Nc1oc(-c2ccccc2)nc1-c1cccc2ccccc12,11%,/,/,/,/,/
Nc1ccc2nc(-c3cccnc3)[nH]c2c1,3%,-1%,5%,-2%,22%,?
COc1ccc(-n2cnnc2SCC(=O)Nc2cc(C(C)(C)C)nn2-c2ccccc2)cc1,-17%,-3%,-19%,1%,21µM*,3%
SMILES,SMN2 splice enh,Rab9 prom act,ELG1 genotox,NPC1 promoter act,ELG1 DNA repair,FLuc modulator
Cc1ccc2cc(C#N)c(SCC(=O)NCC3CCCO3)nc2c1 (stereo not given),-1%,0%,-3%,0%,15%,3%
COc1ccc(-c2cc(C(=O)Nc3c(C)n(C)n(-c4ccccc4)c3=O)c3ccccc3n2)c(OC)c1,/,0%,-11%,14%,10µM*,-3%
CCc1ccc(-n2nc3cc(C)c(NC(=O)c4cccc5ccccc45)cc3n2)cc1,-2%,/,/,/,/,?
O=c1[nH]c(=O)n(C2OC(CO)C(O)C2O)cc1Br (stereo not given),/,1%,-2%,1%,-4%,0%
O=C(Nc1ccc2c(c1)OCCO2)c1cccc(Cl)c1Cl,/,1.6µM*,2.6µM*,3.5µM*,?,7.6µM*
COc1cc(CNc2ccc(N3CCCC3)cc2)cc(Cl)c1OC,-37%,14%,3%,1%,13%,9.5µM*
Cc1ccc(-c2cc(-c3n[nH]c(=S)o3)c3ccccc3n2)cc1,-63%,-8%,-10%,-8%,-28%,19µM*
Cc1ccc(-n2ncc3c(N(CCO)Cc4ccccc4)ncnc32)cc1,/,/,/,/,/,11µM*
COc1ccc(N(CC(=O)Nc2ccc3c(c2)OCO3)S(=O)(=O)c2ccc(C)cc2)cc1OC,/,-13%,-2%,1%,26µM*,1%
COc1ccc(N2CCN(c3ncnc4c3[nH]c3ccccc34)CC2)cc1,-72%,/,/,/,/,-3%
Cc1ccc(-n2cnc3sc(C)c(C)c3c2=O)cc1,13µM*,2.5µM*,?,?,?,?
CN1CCN(C(=S)c2ccc(-c3cc(Cl)ccc3Cl)o2)CC1,/,2%,-1%,3%,16%,17µM*
Cc1cc(C)cc(NC(=O)C(=O)NCCCN2CCCC2=O)c1,/,?,13µM*,?,?,?
CN1N=C2c3ccccc3CCCC2C1c1ccc(F)cc1 (stereo not given),/,26%,?,17%,?,12µM*
c1ccc(Oc2ccc(-c3ccnc4nc(N5CCOCC5)nn34)cc2)cc1,-14%,-7%,-10%,-4%,18µM*,-1%
CCOc1ccc(NC(=O)c2cnc(N3CCCC3)nc2C)cc1,/,/,/,/,/,-20%
Cc1nc2sccn2c(=O)c1S(=O)(=O)Nc1ccc(N2CCN(S(C)(=O)=O)CC2)cc1,-33%,-1%,-22%,3%,9.2µM*,0%
CCOC(=O)c1ccc(N2Cc3ccccc3C2=N)cc1,0%,30%,?,15%,?,?
COc1cc(S(=O)(=O)N2CCOCC2)ccc1NC(=O)COC(=O)/C=C/c1cc(OC)c(OC)c(OC)c1,/,/,17%,/,0%,/
